Screens deposited in PubChem by Johns Hopkins Ion Channel Center.
Rows were chosen to be rich in hits. Some 2.3% of all compounds tested hit in one or more screens of this group.
ANO1 block – mouse TMEM16A channel inhibition, primary screen | Q8BHY3 | HEK293 TMEM16A/YFP iodide influx fluorescence, ionomycin | normalized B-score (activity score, 25-100; higher = stronger inhibition) at 10 µM | 1.2% of 310,000 active | AID 588511;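 active = ratio plate-corrected score three or more library SD toward inhibition, starting fluorescence score within five deviations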;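 also: score derived from kinetic fluorescence span divided by baseline fluorescence per well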
CHT allo act – allosterically activates the human high affinity choline transporter | CHT-expressing cells, membrane potential dye, choline EC20; active compounds read high; LV-AA mutant CHT in HEK293 cells | 0.49% of 310,000 active | B-score at 10 µM | Q9GZV3;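 active = initial fluorescence not abnormally high and integrated response B-score, plate-corrected, over 3 SD above library mean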
Target sequence (Q9GZV3 whole entry, looked up): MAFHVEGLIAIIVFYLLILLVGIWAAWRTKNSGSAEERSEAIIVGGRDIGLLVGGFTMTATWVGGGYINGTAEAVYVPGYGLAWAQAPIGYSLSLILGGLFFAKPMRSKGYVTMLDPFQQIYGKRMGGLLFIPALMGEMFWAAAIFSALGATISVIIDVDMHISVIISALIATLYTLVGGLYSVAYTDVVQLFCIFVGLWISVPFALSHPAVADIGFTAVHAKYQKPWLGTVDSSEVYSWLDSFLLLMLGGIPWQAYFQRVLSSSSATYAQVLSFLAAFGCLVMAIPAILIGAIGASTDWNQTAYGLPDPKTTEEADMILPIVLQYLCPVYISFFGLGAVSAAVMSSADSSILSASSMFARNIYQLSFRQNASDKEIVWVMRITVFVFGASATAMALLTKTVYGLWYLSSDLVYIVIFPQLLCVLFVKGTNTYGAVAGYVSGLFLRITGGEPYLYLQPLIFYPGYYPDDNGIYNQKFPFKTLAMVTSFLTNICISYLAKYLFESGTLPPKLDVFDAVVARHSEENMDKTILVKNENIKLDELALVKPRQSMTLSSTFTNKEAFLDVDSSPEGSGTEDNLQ
CHT inh – inhibits the human high affinity choline transporter. CHT-expressing cells, membrane potential dye, choline response; active compounds read low. B-score at 10 µM. 0.86% of 310,000 active. AID 488975;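 active = B-score over 3 SD under the library average, and starting fluorescence ratio not unusually high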;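 also: choline stimulus applied at its EC90 after an EC20 pre-addition; B-score computed on integrated fluorescence ratio after choline addition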
TMEM16A act – mouse TMEM16A channel activation, primary screen; Q8BHY3; HEK293 TMEM16A/YFP-H148Q/I152L, iodide quench fluorescence; active compounds read low; B-score at 10 µM; 0.3% of 340,000 active; AID 623877;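 active = fluorescence-ratio B-score plate-corrected deviation score at least 3 library SD below zero, with starting fluorescence score within 5 deviations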;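 also: channel opened by trigger with iodide after compound preincubation; score built on the fluorescence ratio of max minus min over baseline; more negative score means more quench and so TMEM16A activation or potentiation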
CHT inh conf – human CHT inhibition, confirmatory screen | shares compounds with CHT inh | CHT-expressing cells, choline membrane potential dye; LV-to-AA substituted CHT, HEK293 cells | CHT activity remaining % of control (active compounds read low), % at 10 µM | 70% of 2,400 active | AID 493221;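 active = choline transporter activity left, mean of duplicates at 10 µM, below buffer-only control mean minus 3 SD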;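 also: depolarization triggered by choline at its EC90 following an EC20 pre-addition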
HEK293 CHT ctr – counter-screen for CHT inhibitors: effect in parental HEK293 cells | shares compounds with CHT inh | membrane potential dye, choline response; active = decrease or increase beyond buffer ±3SD | membrane potential ratio readout (active if shifted either direction beyond buffer ±3SD; no single direction) at 10 µM | 4% of 2,400 active;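 also: parental cells lack the transporter so any hit is non-specific; ratio is peak minus trough fluorescence over baseline after EC90 choline challenge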
Of the large screens only hits and unclear results are named; the others gave an inactive call (follow-up assays come after a bar, where shown).

CCCCNC(=O)c1onc(CSc2ccc(C(C)C)cc2)c1C(=O)O	ANO1 block 25, CHT inh -8.2 | CHT inh conf 69% | HEK293 CHT ctr inactive
Cc1cc(NS(=O)(=O)c2ccc(NC(=O)c3ccc(Cl)cc3Cl)cc2)no1	CHT inh -9.38 | CHT inh conf 12.5% | HEK293 CHT ctr inactive
Cc1cccc(CNc2ccc(C(CC(N)=O)NC(=O)c3ccccc3)cc2[N+](=O)[O-])c1 (configuration not stated)	none
CCN(CC)CCC(c1ccc(OC)cc1)c1c(O)cc(OC)cc1OC (configuration not stated)	none
O=c1c2c(n3cnnc3n1-c1ccccc1)-c1ccccc1CC21CCCCC1	none
O=C(COc1ccccc1)Nc1c(C(=O)N2CCC(N3CCCCC3)CC2)oc2ccccc12	CHT inh -7.48 | CHT inh conf 36.7% | HEK293 CHT ctr 3.69
Cc1ccccc1OC(C)C(=O)Nc1ccc(S(=O)(=O)Nc2nccs2)cc1 (configuration not stated)	CHT inh -7.2 | CHT inh conf 47% | HEK293 CHT ctr inactive
COc1cccc(CNC(=O)CN2C(=O)CCSc3ccc(S(=O)(=O)N4CCCC4)cc32)c1	none
Cc1ccc(C)c(OCC(=O)Nc2ccc(S(=O)(=O)Nc3ccccn3)cc2)c1C	CHT inh -7.2 | CHT inh conf 59.2% | HEK293 CHT ctr inactive
Cc1cc(C)c2c(n1)sc1c(N3CCN(CCO)CC3)ncnc12	none
O=[N+]([O-])c1cccc(S(=O)(=O)Nc2ccc(Cc3ccncc3)cc2)c1	CHT inh -6.1 | CHT inh conf 59% | HEK293 CHT ctr inactive
CCOc1ccccc1/C=N/NC(=O)c1nnn(-c2nonc2N)c1CN1CCC(C)CC1	none
O=C(Nc1ccc(S(=O)(=O)N2CCOCC2)cc1)c1ccc([N+](=O)[O-])cc1Cl	CHT inh -7.44 | CHT inh conf 30.7% | HEK293 CHT ctr inactive
Oc1ccc(-c2n[nH]c(C(F)(F)F)c2-c2ccccc2)c(O)c1	ANO1 block 100, CHT inh -5.21 | CHT inh conf 62.4% | HEK293 CHT ctr inactive
Cc1ccc(C)c(S(=O)(=O)N2CCN(C(=O)Cn3cnc4c3c(=O)n(C)c(=O)n4C)CC2)c1	none
CC(CCc1ccc(O)cc1)NCCC(c1ccccc1)c1ccccc1 (configuration not stated)	none
N=C1CCCN1CC(=O)c1ccc(Br)cc1	CHT inh -19.2 | CHT inh conf 1.5% | HEK293 CHT ctr inactive
O=C(CC(CC(=O)c1ccc(Cl)cc1)c1ccccc1C(=O)O)c1ccc(Cl)cc1	CHT inh -5.8 | CHT inh conf 40% | HEK293 CHT ctr inactive
CC1=NN(C(N)=S)C(=O)C1N=Nc1c(Br)cc(Br)cc1Br (configuration not stated)	ANO1 block 100, CHT inh -7.65 | CHT inh conf 31.1% | HEK293 CHT ctr inactive
O=C(CN1C(=O)S/C(=C\c2cccc(Cl)c2)C1=O)NCCCn1ccnc1	CHT inh -5.85 | CHT inh conf 55.9% | HEK293 CHT ctr inactive
Cc1cc(/C=N/NC(=O)C(=O)N2CCCC2)c(C)n1-c1cccc(Br)c1	CHT inh -7.39 | CHT inh conf 58.0% | HEK293 CHT ctr inactive
CN(CCOc1ccc(Cl)cc1)C(=O)c1cc(S(=O)(=O)N2CCOCC2)ccc1N1CCCC1	none (no result: ANO1 block, CHT allo act, CHT inh)
CSCCC(NC(=O)c1ccccc1Br)C(=O)N1CCN(C/C=C/c2ccccc2)CC1 (configuration not stated)	none (no result: ANO1 block, CHT allo act, CHT inh)
CC(C)C(NC(=O)c1cccc(S(=O)(=O)N2CCOCC2)c1)C(=O)NCc1ccc(Cl)cc1 (configuration not stated)	none (no result: ANO1 block, CHT allo act, CHT inh)
CCN(CC)S(=O)(=O)c1cc(C(=O)OC(C)C(=O)NCc2ccco2)ccc1C (configuration not stated)	none (no result: ANO1 block, CHT allo act, CHT inh)
CN(Cc1ccccc1)S(=O)(=O)c1ccc2[nH]cc(C(=O)NCC3CCCO3)c(=O)c2c1 (configuration not stated)	CHT inh -10.3 | CHT inh conf 43.3% | HEK293 CHT ctr inactive
CC(C)c1ccc(C(C)NC(=O)C2CCCC2)cc1 (configuration not stated)	CHT inh -5.3 | CHT inh conf 66% | HEK293 CHT ctr inactive
CCOc1cccc2sc(N(CCN(C)C)C(=O)c3ccc4c(c3)OCCO4)nc12	CHT inh -8.4 | CHT inh conf 19% | HEK293 CHT ctr inactive
c1cc2c3c(cccc3c1)C(N1CCCCC1)=N2	CHT inh -6 | CHT inh conf 65% | HEK293 CHT ctr 4.6
O=C(O)c1ccc(NC2=C/C(=N/S(=O)(=O)c3ccccc3)c3ccccc3C2=O)cc1	none (no result: ANO1 block, CHT allo act, CHT inh)
O=C(C=Cc1ccccc1)CC(c1ccccc1)N1CCOCC1 (configuration not stated)	none (no result: ANO1 block, CHT allo act, CHT inh)
O=C1ON=C(c2ccccc2)/C1=C/c1ccco1	CHT inh -6.6 | CHT inh conf 50% | HEK293 CHT ctr inactive
COc1ccc(NC(=O)Cn2c(=O)cnc3ccccc32)cc1S(=O)(=O)N1CCCCC1	none
CC(C)CCN1CCN(Cc2cc(F)ccc2-n2cccn2)CC1CCO (configuration not stated)	none
CN(CC(=O)Nc1cccc(F)c1)C(=O)Cc1n[nH]c(=O)c2ccccc12	none
COc1ccccc1CCC(=O)OCC(=O)c1c(N)n(CC(C)C)c(=O)n(C)c1=O	CHT inh -5.7 | CHT inh conf 43% | HEK293 CHT ctr inactive
CN(Cc1cccs1)C(=O)CCc1c[nH]c2ccccc12	none
CS(=O)(=O)C1=NSC2=NC(=O)/C(=C\c3ccc(OC(=O)c4ccco4)cc3)C(=N)N21	none (no result: TMEM16A act)
CC1CCN(C(=O)c2[nH]cnc2C(=O)Nc2nccs2)CC1	none (no result: ANO1 block, CHT allo act, CHT inh)
COc1ccccc1/C=C/C=N/NC(=O)c1cc(-c2ccc(C)o2)[nH]n1	CHT inh -17.3 | CHT inh conf inactive | HEK293 CHT ctr inactive
O=C(c1ccncc1)c1ccc(N2CCN(C3CC(=O)N(Cc4cccs4)C3=O)CC2)cc1 (configuration not stated)	CHT inh -5.6 | CHT inh conf inactive | HEK293 CHT ctr inactive
Cc1ccc(C(C)NC(=O)C2CCCC2)cc1C (configuration not stated)	CHT inh -5.4 | CHT inh conf 44% | HEK293 CHT ctr inactive
CCN1CCc2c(sc(NC(=O)Cc3ccccc3)c2C(=O)OC)C1	none
O=C(CCc1ccc(S(=O)(=O)N2CCOCC2)cc1)N/N=C/c1ccc(F)cc1F	none
C=CCNC(=S)Nc1ccccc1-c1nnc2n1CCCCC2	none
CC1CCC(NC(=O)c2ccc(NC3=NC4CS(=O)(=O)CC4S3)cc2)CC1 (configuration not stated)	CHT inh -6 | CHT inh conf 34% | HEK293 CHT ctr inactive
CCOC(=O)[C@H]1[C@H]2COc3ccc(Br)cc3[C@@H]2N2C(=O)N(c3ccccc3)C(=O)[C@@]12C	none (no result: ANO1 block, CHT allo act, CHT inh)
CCSC(=Nc1ccccc1)N1CCOCC1	none
Nc1ccc(-c2ccc(N)cc2C(F)(F)F)c(C(F)(F)F)c1	CHT inh -5.75 | CHT inh conf 50.7% | HEK293 CHT ctr inactive
CCCCCc1cc(=O)oc2c(C(CCN3CCCC3)c3ccc(N(C)C)cc3)c(OC)cc(OC)c12 (configuration not stated)	CHT inh -6.27 | CHT inh conf inactive | HEK293 CHT ctr inactive
CC(C)(C)N(NC(=O)Nc1ccccc1)C(=O)c1ccccc1	CHT inh -6.1 | CHT inh conf inactive | HEK293 CHT ctr inactive
